This is an account of results in PubChem BioAssay (Tox21).

Experiment [1] can be described thus: qHTS assay to identify small molecule agonists of the vitamin D receptor (VDR) signaling pathway - cell viability counter screen (AID 743224). Note: series mostly up to about 63 µM; % is set by controls: 0 for no effect and ±100 for the full control effect; nearly all actives have a fitted effect of over 50% in size. Summed up:
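VDR-bla cell line, quantitative HTS format; 16 h compound incubation (37C, 5% CO2); ATP-based CellTiter-Glo luminescence measured in the reporter assay wells.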

Experiment [2] can be described thus: qHTS assay to identify small molecule agonists of the NFkB signaling pathway (AID 1159509; active = well fitted curve in the direction sought with a large enough effect in the signal ratio in the repeat runs, not every such curve was filed as active; the % refers to the signal ratio; note: series mostly up to about 61 µM; % is set by controls: 0 for no effect and ±100 for the full control effect). Summed up: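 NFkB-bla ME-180 cells carry a beta-lactamase reporter under an NF-kB response element. They were plated overnight, then exposed to compounds for 5 h at 37 C. Read-out is LiveBLAzer FRET after 1.5 hr at room temperature (405 nm excitation; 460/530 nm emission).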

Experiment [3] is described as follows: qHTS assay to identify small molecule agonists of the NFkB signaling pathway - cell viability counter screen (AID 1159515; calls by dose curve; note: series mostly up to about 61 µM; % is set by controls: 0 for no effect and ±100 for the full control effect; nearly all actives have a fitted effect of over 55% in size). The procedure, abridged:
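Viability in NFkB-bla ME-180 cells was measured by CellTiter-Glo luminescence, 30 min room temperature, in wells already treated 5 hr with compounds and read for reporter FRET.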
(qHTS replaces the single test concentration by a dilution series.)

Experiment [4] is described as follows: qHTS assay to identify small molecule agonists of the endoplasmic reticulum stress response signaling pathway (AID 1159516; active = well fitted activation curve with a large enough effect in the signal ratio in the repeat runs, not every such curve was filed as active; the % refers to the signal ratio; note: % is set by controls: 0 for no effect and ±100 for the full control effect). Summed up:
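ER stress element reporter (bla) in HeLa. 1,500 cells/well, overnight attachment; 5 hr compound; 2 hr RT substrate; dual-emission fluorescence.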

Experiment [5] is described as follows: qHTS assay to identify small molecule agonists of the endoplasmic reticulum stress response signaling pathway - cell viability counter screen (AID 1159517; calls by dose curve;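 note: HeLa cells carrying an ER stress response element beta-lactamase reporter; series mostly up to about 61 µM; % is set by controls: 0 for no effect and ±100 for the full control effect; nearly all actives have a fitted effect of over 50% in size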). Summed up: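 ESRE-bla HeLa cells, 1,500 per well, seeded overnight then treated with compounds for 5 hr at 37 C. After the beta-lactamase read, viability in the same wells is measured by CellTiter-Glo luminescence after 30 min at room temperature.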

A short description of experiment [6]: qHTS assay to identify small molecule antagonists of the retinoid-related orphan receptor gamma (ROR-gamma) signaling pathway - cell viability counter screen (AID 1159520). Note: % is set by controls: 0 for no effect and ±100 for the full control effect; nearly all actives have a fitted effect of over 50% in size. Summed up: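 Tet-on ROR gamma CHO cells were given compounds for 2 hr, then doxycycline hyclate at 1 uM final, and incubated 16 hr at 37 C. Viability was measured as ATP content by CellTiter-Glo luminescence.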

Experiment [7] has as its target Nuclear receptor ROR-gamma (Homo sapiens) (UniProt P51449). Put plainly: qHTS assay to identify small molecule antagonists of the retinoid-related orphan receptor gamma (ROR-gamma) signaling pathway (AID 1159521;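 note: CHO cells with doxycycline inducible ROR-gamma driving an RORE luciferase reporter; top concentration of the series differs between compounds; % is set by controls: 0 for no effect and ±100 for the full control effect; nearly all actives have a fitted effect of over 50% in size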). The procedure, abridged:
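CHO Tet-on RORγ, RORE-luc reporter. Cpd 2 h pre-incubation, then dox hyclate 1 uM final, 16 h, 37 C/5% CO2. ONE-Glo luminescence; decrease = antagonist.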

The nature of experiment [8]: qHTS assay to identify small molecule agonists of the AP-1 signaling pathway - cell viability counter screen (AID 1159525; calls by dose curve; note: nearly all actives have a fitted effect of over 55% in size). The procedure, abridged:
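AP-1-bla ME-180 cells in Opti-MEM with 0.5% dialyzed FBS, compound exposure 5 h at 37 C in 15-point titration. Viability read in the same wells as ATP content by CellTiter-Glo luminescence, normalised to tetra-n-octylammonium bromide and DMSO controls.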

Experiment [9] is described as follows: qHTS assay to identify small molecule agonists of the AP-1 signaling pathway (AID 1159526; calls by dose curve; note: % is set by controls: 0 for no effect and ±100 for the full control effect).
In experiment [10] the target is Retinoic acid receptor RXR-alpha (Homo sapiens) (UniProt P19793). Description: qHTS assay to identify small molecule agonists of the RXR signaling pathway (AID 1159527; calls by dose curve; note: nearly all actives have a fitted effect of over 35% in size; note: potency is the fitted concentration of half-maximal effect). The procedure, abridged: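 Read-out: beta-lactamase FRET ratio (405 nm excitation, 460 and 530 nm emission) after 2 hr substrate loading at room temperature. Cells were RXR-alpha-UAS-bla HEK 293T treated with compounds for 16 hr in 2% charcoal-stripped FBS medium.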
Retinoic acid receptor RXR-alpha (Homo sapiens), sequence (P19793 whole entry, looked up): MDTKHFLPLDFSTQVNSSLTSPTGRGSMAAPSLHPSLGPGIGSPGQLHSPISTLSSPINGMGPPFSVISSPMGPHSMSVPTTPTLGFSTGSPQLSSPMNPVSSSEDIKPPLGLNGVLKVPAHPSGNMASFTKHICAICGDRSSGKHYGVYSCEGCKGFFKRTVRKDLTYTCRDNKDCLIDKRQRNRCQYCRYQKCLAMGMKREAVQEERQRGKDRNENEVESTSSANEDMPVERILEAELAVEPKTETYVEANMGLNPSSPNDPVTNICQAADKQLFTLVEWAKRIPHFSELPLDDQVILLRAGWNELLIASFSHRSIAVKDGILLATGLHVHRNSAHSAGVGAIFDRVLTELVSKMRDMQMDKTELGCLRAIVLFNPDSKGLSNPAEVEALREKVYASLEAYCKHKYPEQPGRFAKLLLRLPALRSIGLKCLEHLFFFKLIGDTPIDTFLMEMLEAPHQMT

Experiment [11] in a line: qHTS assay to identify small molecule agonists of the RXR signaling pathway - cell viability counter screen (AID 1159529). Summed up:
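HEK 293T RXRa-bla cells, 2% CS-FBS; 5 h settle; cpd 16 h 37 C, 5% CO2; CellTiter-Glo 30 min RT, luminescence. Tetraoctyl ammonium bromide as positive control.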

Experiment [12] in a line: qHTS assay to identify small molecule antagonists of the retinoid acid receptor (RAR) signaling pathway - cell viability counter screen (AID 1159551). Note: % is set by controls: 0 for no effect and ±100 for the full control effect; nearly all actives have a fitted effect of over 35% in size. The procedure, abridged:
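Following overnight attachment, C3RL4 reporter cells received DMSO-dissolved compounds and then retinol (1 uM final). Six hours later at 37 C, ATP content was measured by CellTiter-Glo luminescence.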

Experiment [13] in a line: qHTS assay to identify small molecule antagonists of the retinoic acid receptor (RAR) signaling pathway (AID 1159552; note: nearly all actives have a fitted effect of over 50% in size; note: potency is the fitted concentration of half-maximal effect). The procedure, abridged:
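Cells of the C3RL4 line were seeded, incubated overnight, then dosed with compounds in DMSO followed immediately by retinol (1 uM final). Six hours later luciferase detection reagent went in; signal was measured after 30 min at RT.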

Experiment [14] is described as follows: qHTS assay to identify small molecule agonists of the retinoic acid receptor (RAR) signaling pathway (AID 1159553). Note: % is set by controls: 0 for no effect and ±100 for the full control effect. The procedure, abridged: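 Cell line C3RL4, RARE luciferase reporter. Treatment: compounds in DMSO, 6 hr, 37 C, 5% CO2, after overnight plating. Detection: luminescence, 30 min RT after reagent.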
Experiment [15] can be described thus: qHTS assay to identify small molecule antagonists of the estrogen related receptor (ERR) signaling pathway - cell viability counter screen (AID 1224818). The procedure, abridged:
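Here, ERR cells are plated at 2,000 cells per well, allowed 6 h to attach, and treated with compounds in DMSO for 17.5 h at 37 C. CellTiter-Fluor is then added and fluorescence read after 30 min.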

Experiment [16] in a line: qHTS assay to identify small molecule antagonists of the estrogen related receptor signaling pathway with the pleiotropic PPARgamma coactivator (PGC) cell viability counter screen (AID 1224822). Summed up:
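qHTS format, DMSO compound stocks pin-transferred onto PGC/ERR cells 6 h after plating; 17.5 h exposure at 37 C, then CellTiter-Fluor fluorescence.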

The nature of experiment [17]: qHTS assay to identify small molecule antagonists of the vitamin D receptor (VDR) signaling pathway - cell viability counter screen (AID 743225). Summed up:
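Read-out: CellTiter-Glo luminescence measured 30 min after reagent addition at room temperature. Cells were VDR-bla HEK 293T exposed 16 h at 37C, 5% CO2, to compound with 3 nM final calcitriol agonist.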

The nature of experiment [18]: qHTS assay to identify small molecule antagonists of the estrogen related receptor (ERR) signaling pathway (AID 1224819). Summed up: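 LOPAC library screened for antagonism as reduced One-Glo luminescence in ERR reporter cells (2,000/well). Compounds were added after 6 h pre-incubation and left 18 h at 37C; reading followed a 30 min room-temperature reagent step.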

The nature of experiment [19]: qHTS assay to identify small molecule agonists of the estrogen related receptor (ERR) signaling pathway (AID 1224820). Note: % is set by controls: 0 for no effect and ±100 for the full control effect. The procedure, abridged:
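ERR reporter cell line (from NTP), 2,000 cells/well, incubated 6 h before compound addition, then 18 h at 37 C. Luminescence measured 30 min after One-Glo reagent at room temperature.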

For experiment [20], the system named is estrogen-related receptor alpha (ERRalpha) with PGC-1alpha coactivator, human. Description: qHTS assay to identify small molecule antagonists of the estrogen related receptor signaling pathway with the pleiotropic PPARgamma coactivator (PGC) (AID 1224821; calls by dose curve). The procedure, abridged:
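PGC/ERR reporter cell line, plated 6 h before compound addition, then exposed 18 h at 37 °C. Luciferase activity read by luminescence 30 min after One-Glo addition; decrease indicates antagonism.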

Several values for one entry are separate records, joined by “and”; a condition that tells them apart may be missing. Identical values can stand only once. Records with an inconclusive call do not appear. Some compounds were tested as several samples or in several runs, with calls that do not always agree. Activity calls are given as the source filed them. Unless noted, calls come from the whole dose curve; as a rule, active = well fitted curve in the direction sought with a large enough effect in the repeat runs; inconclusive = weak or mixed curves; inactive = no such curve, though single readings can be large; an effect the other way counts as inactive or inconclusive.

Turning to `Nc1ccc(S(=O)(=O)Nc2ccnn2-c2ccccc2)cc1`, the Potency result in experiment [1], in [7], in [10], in [11] and in experiment [14] was “inactive” throughout. The compound was called inactive in experiment [2], in experiment [3], in experiment [4], in [5], in experiment [9] and in experiment [15]. Also, the outcome in [16] was inactive. For the same compound, in experiment [6], the activity, negative = cytotoxicity is 2.08% [at 19 µM] (inactive). The viability change, negative = cytotoxic in experiment [8] was 2.53% [at 15.8 µM] (inactive). Further, the activity change, negative = cytotoxicity in [12] was 2.06% [at 19 µM] (inactive). In addition, the activity, negative = inhibition in experiment [13] is -19.4% [at 19 µM] (inactive).

Turning to `C[C@H](NC(CCc1ccccc1)C(=O)O)C(=O)N1CCC[C@H]1C(=O)O` (some centres not stated), the Potency result in [1], in [17], in [7], in experiment [8], in experiment [10] and in experiment [11] was “inactive” each time. Also, the Potency result in experiment [13] and in experiment [14] was “inactive” in each case. Further, the compound was classed as inactive in experiment [2], in [3], in experiment [4], in [5], in experiment [6] and in [9]. The call in experiment [12], in experiment [15], in experiment [18], in experiment [19], in experiment [20] and in [16] was inactive.

As to `O=C1CC2CC1C1CCCC21` (configuration not stated), the Potency result in experiment [1], in experiment [7], in experiment [8], in experiment [10], in experiment [11] and in experiment [13] was “inactive” each time. Further, the Potency result in experiment [14] is “inactive”. Also, the compound was called inactive in experiment [2], in experiment [3], in experiment [4], in experiment [5], in experiment [6] and in experiment [9]. Further, the call in experiment [12] was inactive.

With `OCCCC1CCCCC1`, the Potency result in experiment [1], in [7], in experiment [8], in experiment [10], in experiment [11] and in experiment [13] was “inactive” in each case. For the same compound, the Potency result in experiment [14] is “inactive”. Further, the compound was called inactive in [2], in experiment [3], in [4], in [5], in [6] and in experiment [9]. Besides, the call in experiment [12] was inactive.

As to `O=C(CCCN1CCC(O)(c2cccc(C(F)(F)F)c2)CC1)c1ccc(F)cc1`, the Potency entry in [1], in [17], in experiment [7], in experiment [8], in [10] and in [11] was “inactive” throughout. Further, the Potency entry in experiment [13] and in experiment [14] was “inactive” in each case. In addition, the result in experiment [2], in experiment [3], in experiment [4], in [5], in [6] and in [9] was inactive. Besides, the call in [12], in experiment [15], in [19], in experiment [20] and in experiment [16] was inactive.

In the case of `C[N+](C)(C)CCCCCC[N+](C)(C)C`, the Potency entry in experiment [1], in experiment [17], in experiment [7], in [8], in [11] and in experiment [14] was “inactive” in each case. The compound was called inactive in experiment [2], in experiment [3], in experiment [4], in experiment [5], in experiment [6] and in [9]. Moreover, the outcome in [12], in experiment [15] and in experiment [16] was inactive. Further, the Potency result in experiment [10] is “inactive and 10.7 µM (active)”; in experiment [13], “inactive and 16.8 µM (active)”.

As to `CC(C)(C)NCCNC(C)(C)C`, the Potency entry in [1], in experiment [17], in experiment [7], in experiment [8], in [10] and in experiment [11] was “inactive” each time. The Potency result in [13] and in [14] was “inactive” throughout. Also, the compound was classed as inactive in experiment [2], in experiment [3], in experiment [4], in experiment [5], in experiment [6] and in [9]. The compound was classed as inactive in experiment [12].

As for `OCCOc1ccc(OCCO)cc1`, the Potency result in experiment [1], in experiment [7], in [8], in experiment [10], in experiment [11] and in experiment [13] was “inactive” throughout. The Potency result in [14] was “inactive”. The result in [2], in [3], in experiment [4], in [5], in experiment [6] and in [9] was inactive. For the same compound, the call in [12] was inactive.

For `O=C(c1ccccc1)C1CCCCC1`, the compound was called inactive in [2], in experiment [3], in experiment [4], in [5], in experiment [6] and in experiment [9]. Besides, the call in experiment [12] was inactive. Besides, the Potency entry in experiment [7], in experiment [8], in experiment [10], in [11], in experiment [13] and in [14] was “inactive” in each case.
